Assay results as given in PubChem BioAssay (NCATS).
Calls of active or inactive are those of the source. Calls follow the shape of the dose curve; as a rule, active = well fitted activation curve with a large enough effect; inconclusive = small, poorly fitted or top-dose-only effect; inactive = flat fitted curve, though single readings scatter.

Assay: Cellular Toxicity (caspase-3) N2a (AID 665);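 also: compound exposure lasted 16 h at 37 °C before readout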
Conditions: N2a cells, luminescence, normalized: DMSO 0%, 10 µM staurosporine 100%; series mostly up to 92.2 µM
From the text: NIH Chemical Genomics Center [NCGC]
NIH Molecular Libraries Screening Centers Network [MLSCN]
National Institutes of Environmental Health Sciences [NIEHS]
National Toxicology Program [NTP]
We have developed a 1536-well cell-based assay for quantitative high throughput screening (qHTS) against a number of cell lines to determine in vitro caspase 3/7 activity of small molecules. This particular assay uses the N2a cell line which is derived from mouse neuroblastoma.
NCGC Assay Protocol Summary:
The Caspase-Glo 3/7 assay (Promega) is a homogeneous method to measure caspase-3 and caspase-7 activities in cultured cells. The quantitation of caspase 3/7 activity is based on the cleavage of a peptide-aminoluciferin substrate. After caspase cleaves the substrate the free aminoluciferin is liberated and serves as the substrate of luciferase, which generates the light. The luminescent signal is proportional to the amount of caspase 3/7 activity present.
Using the Caspase-Glo 3/7 assay, the amount of caspase 3/7 activity was measured in the N2a cells with complete culture medium following compound treatment for 16 hours. The assay was performed in opaque white 1536-well plates. In the screen, staurosporine and doxorubicin were used as positive controls. Library compounds were measured for their ability to cause the activation of caspase 3/7 in the cell line, as reflected by an increase in luminescence signal, in a concentration-dependent manner. Data were normalized to the controls for basal activity (DMSO only) and 100% stimulation (10 uM staurosporine). AC50 values were determined from concentration-response data modeled with the standard Hill equation.
qHTS protocol for caspase 3/7 assay in mouse N2a cell line
[Step] [Parameter] [Value] [Description]
1. Reagent; 5 uL; 1500 mouse N2a cells/well
2. Time; 5 hr; 37 °C incubation
4. Controls; 23 nL; doxorubicin 7 pM to 100 uM & staurosporine 1.4 pM to 20 uM
5. Time; 16 hr; 37 °C incubation
6. Reagent; 5 uL; Caspase-Glo 3/7 reagent
7. Time; 1 hr; Room Temperature
8. Detection; Luminescence; Viewlux plate reader
Keywords: caspase 3/7, apoptosis, mouse N2a cell line, luminescence, NTPHTS, NTPHTS_NCGC, NIEHS, EPA, DSSTox, MLSMR, MLSCN, NIH Roadmap, qHTS, NCGC
In the case of `CCCCNC(=O)NS(=O)(=O)c1ccc(C)cc1`, the outcome is reported as “inactive”.
In the case of `CCCCOCCOCCOCc1cc2c(cc1CCC)OCO2`, the outcome is reported as “inactive”.
For `COc1ccc(CN(CCN(C)C)c2ccccn2)cc1`, the outcome was “inactive”.
For `Nc1ncn([C@@H]2O[C@H](CO)[C@@H](O)[C@H]2O)c(=O)n1`, the outcome was “inactive”.
For `CN=C(NC#N)NCCSCc1nc[nH]c1C`, the outcome was “inactive”.
With `COC(=O)[C@H]1[C@H]2C[C@@H]3c4[nH]c5cc(OC)ccc5c4CCN3C[C@H]2C[C@@H](OC(=O)c2cc(OC)c(OC)c(OC)c2)[C@@H]1OC` the outcome was “inactive”.
In the case of `COc1cc(Cc2cnc(N)nc2N)cc(OC)c1OC`, the outcome is reported as “inactive”.
With `O=c1[nH]c(=O)n([C@H]2C[C@H](O)[C@@H](CO)O2)cc1Br` the outcome was “inactive”.
In the case of `NC(=Nc1ccccc1)Nc1ccccc1`, the outcome is reported as “inactive”.
In the case of `Nc1nc(N)c2nc(-c3ccccc3)c(N)nc2n1`, the outcome is reported as “inactive”.
For `NC(=O)N1c2ccccc2C=Cc2ccccc21`, the outcome was “inactive”.
